NS1 inh: qHTS Assay for Inhibitors of Influenza NS1 Protein Function; Potency, µM (titrated, usually from 46.1 µM), for the others: at the top dose activity, positive = more growth; 270,000 tested, 0.4% active; calls by dose curve; note: potency is the fitted concentration of half-maximal effect; actives are rising curves; nearly all actives have a fitted effect of over 50% in size
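A cell-based growth assay was used: compounds that relieve NS1-induced slow growth of budding yeast raise OD600. Assay medium was yeast nitrogen base with ammonium sulphate and -URA supplement, pH 6.0, with 2% galactose.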
Shiga toxin inh: A qHTS for Small Molecule Inhibitors of Shiga Toxin. Vero cells, Shiga toxin protein synthesis inhibition reporter. inhibition, % at 38.7 µM. 290,000 tested, 9.2% active. AID 2315, 2010; in the data active = inhibition mostly above about 28%, no sharp cut-off; inactive = mostly below about 43%; note: 0% is about no effect
LmPK inh: qHTS Assay for Inhibitors of Leishmania Mexicana Pyruvate Kinase (LmPK); Potency, µM (titrated, usually from 57.5 µM), for inactives: top-dose activity change, negative = inhibition, hits mostly inhibitors; Q27686; AID 1721, 2009; purified LmPK, Kinase-Glo ATP luminescence, 1 h; 290,000 tested, 0.37% active; note: potency is the fitted concentration of half-maximal effect; % is set by controls: 0 for no effect and ±100 for the full control effect
Target sequence (Q27686 whole entry, looked up): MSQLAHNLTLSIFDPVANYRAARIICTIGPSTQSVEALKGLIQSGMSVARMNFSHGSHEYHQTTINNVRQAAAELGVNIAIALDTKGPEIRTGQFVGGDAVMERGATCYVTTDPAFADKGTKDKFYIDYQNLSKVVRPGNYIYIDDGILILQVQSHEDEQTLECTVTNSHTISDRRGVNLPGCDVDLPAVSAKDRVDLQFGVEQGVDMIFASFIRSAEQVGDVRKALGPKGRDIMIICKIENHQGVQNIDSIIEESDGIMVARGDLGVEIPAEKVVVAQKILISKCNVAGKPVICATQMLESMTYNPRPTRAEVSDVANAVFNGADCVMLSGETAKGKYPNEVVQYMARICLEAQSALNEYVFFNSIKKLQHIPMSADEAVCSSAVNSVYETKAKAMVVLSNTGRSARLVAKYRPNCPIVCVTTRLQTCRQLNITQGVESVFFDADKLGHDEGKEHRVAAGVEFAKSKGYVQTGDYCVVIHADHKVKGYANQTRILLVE
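Pyruvate kinase activity monitored as ATP production (luciferase luminescence). Conditions: 0.1 nM enzyme, 0.5 mM PEP, 0.1 mM ADP, 1 h, RT; normalized against uninhibited and no-enzyme wells.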
CHX counter: Cycloheximide Counterscreen for Small Molecule Inhibitors of Shiga Toxin; cell reporter, cycloheximide protein synthesis inhibition counterscreen; AID 2314, 2010; 300,000 tested, 12% active; max response, %; in the data active = max response mostly above about 13%, no sharp cut-off; inactive = mostly below about 14%; note: read at 38.3 µM for the half of the compounds with a filed dose; 0% is about no effect
Giardia FBPA inh: qHTS Assay for Inhibitors of Fructose-1,6-bisphosphate Aldolase from Giardia Lamblia; A8B2U2; purified Giardia FBPA; Potency, µM (series often up to 59.6 µM), for inactives: top-dose activity, negative = inhibition, hits mostly inhibitors; 290,000 tested, 0.71% active; AID 2451, 2010; note: potency is the fitted concentration of half-maximal effect; % is set by controls: 0 for no effect and ±100 for the full control effect; nearly all actives have a fitted effect of over 55% in size
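Giardia FBPA (40 nM reagent) was preincubated 10 min at RT with compound (up to 57.5 uM final), then substrate plus GAPDH/TPI/NAD/arsenate coupling system with diaphorase/resazurin was added; resorufin fluorescence (525/598 nm) was read after 20 min.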
* hit, by the source's call; ? = inconclusive; nt = no result given; ! = not active in a repeat; [ ] = another dose, or the depositor's remark. Most compounds without a hit are left out; they make up all but 14% or so of the library. Unless noted, calls come from the whole dose curve; as a rule, active = well fitted curve in the direction sought with a large enough effect; inconclusive = small, poorly fitted or top-dose-only effect, or another doubt; inactive = no such curve, though single readings can be large; an effect the other way counts as inactive or inconclusive.

SMILES	NS1 inh	Shiga toxin inh	LmPK inh	CHX counter	Giardia FBPA inh
COc1ccc(C(=O)N[C@H](C(=O)NCc2ccco2)C(C)C)cc1	nt	-12	5%	5	4%
CCCOc1ccc(C(=O)CCC(=O)OCC(=O)N(C)c2c(N)n(Cc3ccccc3)c(=O)[nH]c2=O)cc1	19%	3	-4%	-3	nt
COc1ccc2nc3oc(C(=O)N4CC(C)CC(C)C4)cc3cc2c1 (stereo unspecified)	-42%	56*	-9%	14	nt
C/C(=N\NC(=O)CSCc1ccccc1Cl)c1cc(O)ccc1O	-1%	40*	2%	23*	0%
Cc1ccc(S/C=C\C(=O)c2ccccc2)cc1	-4%	79*	?	44*	0%
CC(C)(C)c1ccc(C(=O)Nc2ccc([N+](=O)[O-])cn2)cc1	9%	76*	0%	58*	1%
Cc1ccc(O)c(NC(=O)C2=CC(c3ccco3)=NS(=O)(=O)N2C)c1	-4%	8	-9%	2	-7%
CS/C(N)=N/C(=S)Nc1cccc(Cl)c1	-31%	94*	-18%	36*	?
CCc1ccc(NC(=O)c2nc(S(=O)(=O)Cc3ccccc3)ncc2Cl)cc1	-21%	-10	-1%	-8	-20%
COc1cccc(C2=CC(c3cccc(OC)c3OC(F)F)n3nnnc3N2)c1 (stereo unspecified)	2%	8	-4%	17*	-13%
Cc1ccc(S(=O)(=O)n2c3ccccc3c3nnc(C(=O)c4ccccc4)nc32)cc1	nt	nt	nt	nt	0%[12.9 µM]
Nn1c(SCC(=O)Nc2ccccc2Br)nnc1-c1ccco1	7%	-14	5%	-8	2%
Cc1ccc(OCC(=O)Nc2ccc3c(c2)OCO3)c([N+](=O)[O-])n1	6%	54*	-2%	28*	-2%
Oc1c(Br)cc(C2N=C(c3ccccc3)NO2)cc1Br (stereo unspecified)	-114%	103*	-8%	26*	8%
O=C(NNC(=O)c1ccccc1F)c1cccc(Cl)c1	-14%	80*	-12%	22*	0%
O=C(Oc1ccc(C(=S)N2CCC(O)CC2)cc1)c1ccc(Cl)cc1	-2%	35	-2%	37*	3%
O=C(Nc1ccc2nsnc2c1)c1cccs1	-2%	20	-11%	30*	-12%
COc1ccc(-n2c(SCC(=O)NCc3ccco3)nc3sc4c(c3c2=O)CCN(C)C4)cc1	22%	22	1%	20	?
COc1ccc(CN(Cc2cc3cccc(C)c3n3nnnc23)C(=O)N2CCOCC2)cc1	2%	-4	7%	-7	0%
O=C(COc1ccc(Br)cc1)N1CCOCC1	2%	22	3%	18	-5%
CCn1cc(C(=O)N2CCCC(N3CCN(c4ccccc4C)CC3)C2)cn1 (stereo unspecified)	-9%	6	1%	5	-4%
C/C(CC(=O)Nc1cccc(C(F)(F)F)c1)=N\NC(=O)c1ccncc1	3%	-1	9%	0	-12%
COc1cc(OC)c2c(C)cc(=O)oc2c1C(CCN1CCCC(C)C1)c1ccc(N(C)C)cc1 (stereo unspecified)	nt	5	nt	-5	-27%
CCc1ccc(-n2nc3cc(C)c(N)cc3n2)cc1	?	142*	-5%	57*	?
COc1ccc(C2CC(c3ccccc3)=NN2c2ccc(N)cc2)cc1 (stereo unspecified)	?	44*	-5%	39*	-13%
CN(C)S(=O)(=O)N1CCC(Oc2ccc(C(=O)NC3Cc4ccccc4C3)cc2)CC1	?	106*	6%	22*	-3%
Cc1ccc2nc(NC(=O)c3ccco3)sc2c1	-121%	15	5%	30*	0%
CN(C)C(=O)CSc1ncccc1-c1nc2ccccc2[nH]1	-5%	-8	0%	1	-23%
COc1ccc(S(=O)(=O)N2CCCC(C(=O)Nc3ccc(OC)c(OC)c3)C2)cc1 (stereo unspecified)	-34%	0	1%	-2	-7%

Assay outcomes (PubChem)
